# The supplement of paper PMC11732987, “Enantioselective OTUD7B fragment discovery through chemoproteomics screening and high-throughput optimisation” (Communications Chemistry, 2025)
# A number with no mark means an inactive call.
# Legend:
# Assay in all cases: log2 ratio of Biotin-Ahx-Ub-VS probe labelling (fragment/DMSO); higher = less target engagement (more negative = stronger competition), active = hit call of the paper (q ≤ 0.05, log2 ratio ≤ -1)
# Conditions in all cases: compound concentration: 200 uM; treatment time: 3 h
# [1] = molecular target: T1, OTUD6B (UniProt Q8N6M0)
# T1 sequence (whole entry): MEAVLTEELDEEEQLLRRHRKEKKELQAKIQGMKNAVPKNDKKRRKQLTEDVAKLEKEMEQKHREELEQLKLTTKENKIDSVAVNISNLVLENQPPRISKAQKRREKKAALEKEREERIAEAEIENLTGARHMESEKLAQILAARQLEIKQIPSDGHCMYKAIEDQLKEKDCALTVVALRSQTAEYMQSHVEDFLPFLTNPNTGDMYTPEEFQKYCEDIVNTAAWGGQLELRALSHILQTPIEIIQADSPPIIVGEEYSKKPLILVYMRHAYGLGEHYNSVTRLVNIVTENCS
# Summary of the method: (§1)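 Using Biotin-Ahx-Ub-VS at 0.5 µM final for 1 h, DUBs were labelled in HEK293T lysate (495 µg per sample) that had first been treated in triplicate with fragment at 200 µM or vehicle for 3 h. NeutrAvidin enrichment, LysC and trypsin digestion and diaPASEF LC-MS/MS followed. Spectronaut label-free quantities were global-median-normalised. Values are average log2 fragment/vehicle ratios by unpaired t-test, using proteins with ≥2 unique peptides.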
# [2] = molecular target: T2, OTUD7B (UniProt Q6GQQ9)
# T2 sequence (whole entry): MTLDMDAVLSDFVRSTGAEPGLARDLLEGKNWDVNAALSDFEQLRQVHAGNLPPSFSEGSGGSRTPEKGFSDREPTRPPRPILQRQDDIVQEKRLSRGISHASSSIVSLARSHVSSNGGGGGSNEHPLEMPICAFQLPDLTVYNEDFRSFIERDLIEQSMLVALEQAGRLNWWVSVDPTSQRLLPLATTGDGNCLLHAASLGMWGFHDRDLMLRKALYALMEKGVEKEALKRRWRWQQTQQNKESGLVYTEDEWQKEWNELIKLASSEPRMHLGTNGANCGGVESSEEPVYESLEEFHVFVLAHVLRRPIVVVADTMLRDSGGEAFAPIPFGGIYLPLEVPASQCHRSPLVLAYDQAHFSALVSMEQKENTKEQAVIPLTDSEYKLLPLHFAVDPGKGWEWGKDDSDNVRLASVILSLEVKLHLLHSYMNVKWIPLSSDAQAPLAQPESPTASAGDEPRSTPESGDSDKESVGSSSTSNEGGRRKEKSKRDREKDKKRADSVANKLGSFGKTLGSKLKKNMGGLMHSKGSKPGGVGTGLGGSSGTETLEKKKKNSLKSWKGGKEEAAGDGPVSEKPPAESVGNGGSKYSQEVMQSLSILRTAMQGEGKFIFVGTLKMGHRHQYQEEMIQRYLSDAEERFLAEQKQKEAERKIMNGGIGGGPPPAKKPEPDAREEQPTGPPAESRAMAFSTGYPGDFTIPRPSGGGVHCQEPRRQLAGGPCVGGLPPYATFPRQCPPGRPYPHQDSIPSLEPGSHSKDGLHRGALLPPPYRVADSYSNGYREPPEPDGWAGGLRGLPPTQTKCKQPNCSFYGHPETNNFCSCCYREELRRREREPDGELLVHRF
# Summary of the method: as §1
# [3] = molecular target: PRPF8 (UniProt Q6P2Q9)
# Summary of the method: as §1
# [4] = molecular target: T3, PSMD7 (UniProt P51665)
# T3 sequence (whole entry): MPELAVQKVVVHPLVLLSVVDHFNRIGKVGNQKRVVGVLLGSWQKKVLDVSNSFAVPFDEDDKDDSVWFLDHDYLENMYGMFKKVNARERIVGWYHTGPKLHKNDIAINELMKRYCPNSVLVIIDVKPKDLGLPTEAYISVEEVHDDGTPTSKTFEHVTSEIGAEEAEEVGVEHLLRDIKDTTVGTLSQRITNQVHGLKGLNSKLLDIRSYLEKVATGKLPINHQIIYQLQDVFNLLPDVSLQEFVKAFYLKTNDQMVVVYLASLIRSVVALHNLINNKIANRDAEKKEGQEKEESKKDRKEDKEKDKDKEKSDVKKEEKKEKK
# Summary of the method: as §1
# [5] = molecular target: UCHL1 (UniProt P09936)
# Summary of the method: as §1
# [6] = molecular target: T4, UCHL3 (UniProt P15374)
# T4 sequence (whole entry): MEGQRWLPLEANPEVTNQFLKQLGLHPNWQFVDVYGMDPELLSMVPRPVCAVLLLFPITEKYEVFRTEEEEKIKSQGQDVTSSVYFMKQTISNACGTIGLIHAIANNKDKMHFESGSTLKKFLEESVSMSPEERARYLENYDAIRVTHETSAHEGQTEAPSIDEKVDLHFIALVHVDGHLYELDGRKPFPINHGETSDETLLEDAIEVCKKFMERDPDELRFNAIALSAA
# Summary of the method: as §1
# [7] = molecular target: T5, UCHL5 (UniProt Q9Y5K5)
# T5 sequence (whole entry): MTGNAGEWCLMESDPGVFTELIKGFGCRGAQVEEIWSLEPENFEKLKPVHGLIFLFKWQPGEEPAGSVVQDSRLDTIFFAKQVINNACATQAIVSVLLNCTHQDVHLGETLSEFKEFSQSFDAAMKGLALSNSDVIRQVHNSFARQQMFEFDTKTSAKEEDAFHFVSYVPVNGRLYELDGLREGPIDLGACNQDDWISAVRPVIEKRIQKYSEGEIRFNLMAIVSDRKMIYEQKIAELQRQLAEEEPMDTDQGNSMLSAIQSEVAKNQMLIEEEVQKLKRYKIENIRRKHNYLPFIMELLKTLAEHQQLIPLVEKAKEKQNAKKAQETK
# Summary of the method: as §1
# [8] = molecular target: USP10 (UniProt Q14694)
# Summary of the method: as §1
# [9] = molecular target: T6, USP15 (UniProt Q9Y4E8)
# T6 sequence (whole entry): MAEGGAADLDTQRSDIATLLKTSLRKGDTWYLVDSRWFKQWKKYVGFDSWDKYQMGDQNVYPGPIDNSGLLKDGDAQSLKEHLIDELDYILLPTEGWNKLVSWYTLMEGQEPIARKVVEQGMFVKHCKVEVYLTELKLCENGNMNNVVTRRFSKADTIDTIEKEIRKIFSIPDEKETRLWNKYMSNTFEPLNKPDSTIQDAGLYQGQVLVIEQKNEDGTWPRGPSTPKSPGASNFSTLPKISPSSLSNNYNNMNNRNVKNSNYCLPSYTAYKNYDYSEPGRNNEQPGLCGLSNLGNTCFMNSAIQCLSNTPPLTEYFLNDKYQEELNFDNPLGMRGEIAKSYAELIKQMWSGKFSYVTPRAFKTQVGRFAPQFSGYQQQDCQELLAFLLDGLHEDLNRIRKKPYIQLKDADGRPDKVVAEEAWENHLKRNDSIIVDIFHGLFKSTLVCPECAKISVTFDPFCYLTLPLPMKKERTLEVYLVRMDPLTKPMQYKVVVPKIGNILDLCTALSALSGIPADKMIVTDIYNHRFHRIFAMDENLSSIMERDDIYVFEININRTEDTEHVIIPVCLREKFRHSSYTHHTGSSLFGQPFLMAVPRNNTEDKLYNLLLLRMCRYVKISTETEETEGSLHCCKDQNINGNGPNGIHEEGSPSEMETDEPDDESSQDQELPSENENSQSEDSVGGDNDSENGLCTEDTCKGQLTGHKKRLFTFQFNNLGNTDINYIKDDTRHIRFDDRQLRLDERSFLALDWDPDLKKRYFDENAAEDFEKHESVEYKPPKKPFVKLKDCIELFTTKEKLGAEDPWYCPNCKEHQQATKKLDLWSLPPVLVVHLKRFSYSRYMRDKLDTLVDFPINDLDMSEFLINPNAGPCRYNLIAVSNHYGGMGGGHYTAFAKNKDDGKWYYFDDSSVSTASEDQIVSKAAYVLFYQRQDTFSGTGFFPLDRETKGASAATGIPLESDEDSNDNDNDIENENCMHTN
# Summary of the method: as §1
# USP10, sequence (Q14694 whole entry): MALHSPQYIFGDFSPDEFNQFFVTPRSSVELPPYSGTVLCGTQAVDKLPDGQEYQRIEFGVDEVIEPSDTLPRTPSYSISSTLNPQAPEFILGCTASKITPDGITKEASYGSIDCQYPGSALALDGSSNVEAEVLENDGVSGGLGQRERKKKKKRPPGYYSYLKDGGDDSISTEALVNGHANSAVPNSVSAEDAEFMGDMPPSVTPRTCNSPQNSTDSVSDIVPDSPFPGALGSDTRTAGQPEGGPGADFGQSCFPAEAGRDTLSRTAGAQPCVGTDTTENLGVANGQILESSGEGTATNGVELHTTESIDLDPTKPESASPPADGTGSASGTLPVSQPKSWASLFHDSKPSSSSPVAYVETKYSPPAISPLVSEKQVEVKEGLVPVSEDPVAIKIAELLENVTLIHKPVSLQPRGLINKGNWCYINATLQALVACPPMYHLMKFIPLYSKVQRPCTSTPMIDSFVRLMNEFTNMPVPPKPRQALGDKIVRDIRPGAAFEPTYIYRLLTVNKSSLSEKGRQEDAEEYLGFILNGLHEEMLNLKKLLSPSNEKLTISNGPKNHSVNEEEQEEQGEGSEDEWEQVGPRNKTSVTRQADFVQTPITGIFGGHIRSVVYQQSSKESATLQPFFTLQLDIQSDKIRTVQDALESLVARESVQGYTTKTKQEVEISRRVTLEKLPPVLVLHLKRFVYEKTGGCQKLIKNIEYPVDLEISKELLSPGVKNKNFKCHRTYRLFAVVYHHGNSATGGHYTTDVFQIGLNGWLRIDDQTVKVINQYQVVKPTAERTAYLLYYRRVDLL
# UCHL1, sequence (P09936 whole entry, looked up): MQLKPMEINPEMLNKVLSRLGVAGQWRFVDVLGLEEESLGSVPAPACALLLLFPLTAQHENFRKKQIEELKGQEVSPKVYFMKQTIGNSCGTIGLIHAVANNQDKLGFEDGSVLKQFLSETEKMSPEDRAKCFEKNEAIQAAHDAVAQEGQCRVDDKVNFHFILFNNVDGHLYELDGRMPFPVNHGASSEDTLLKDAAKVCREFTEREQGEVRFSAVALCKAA
smiles,measurement,setting,value
CN(CCC(O)c1ccc(Br)cc1)C(=O)CCl (centres undefined),log2 ratio of Biotin-Ahx-Ub-VS probe labelling,[1],-0.0417
same,log2 ratio of Biotin-Ahx-Ub-VS probe labelling,[2],-1.37 (active)
same,log2 ratio of Biotin-Ahx-Ub-VS probe labelling,[3],0.169
same,log2 ratio of Biotin-Ahx-Ub-VS probe labelling,[4],-0.221
same,log2 ratio of Biotin-Ahx-Ub-VS probe labelling,[5],-1.61 (active)
same,log2 ratio of Biotin-Ahx-Ub-VS probe labelling,[6],-0.26
same,log2 ratio of Biotin-Ahx-Ub-VS probe labelling,[7],-0.331
same,log2 ratio of Biotin-Ahx-Ub-VS probe labelling,[8],-0.142
same,log2 ratio of Biotin-Ahx-Ub-VS probe labelling,[9],-0.337
